Assay results: PubChem BioAssay (NCI)
Compounds without any hit were thinned out: in the full panel of roughly 79,000, 15% have a hit. Values without a mark were called inactive. The source made the active and inactive calls. Rule as the data show it: active = growth inhibition above about 70%; inactive = the rest.

Test: NCI Yeast Anticancer Drug Screen. Data for the sgs1 mgt1 strain (AID 161);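 also: 0% = growth of cultures given vehicle only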
Settings: S. cerevisiae sgs1 mgt1 strain, at 50.0 µM, stronger effect = higher value
Procedure, shortened: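 Yeast cells carrying a defined DNA-repair defect were exposed to test compounds. Growth inhibition was measured relative to vehicle-treated controls.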

| Compound | growth inhibition |
| --- | --- |
| C=C(c1ccc(OC)cc1)c1cc(C(C)(C)C)c(O)c(C(C)(C)C)c1 | -17.9% |
| C=C(C)COC(=O)COc1ccc(Cl)cc1 | -3.5% |
| O=C(NCc1ccc(Cl)c(Cl)c1)Nc1ccccc1F | 6.1% |
| CN(C)CCC(C(=O)C(C)(C)C)c1ccccn1 (stereo not drawn) | -5.65% |
| C=Cc1c(C)c(C)c(C=C)c(C)c1C | -8.2% |
| N#CCN1CCOCCOCCN(CC#N)CCOCCOCC1 | 5.75% |
| C=C[C@@H]1C(CO)=CCC2[C@H]1CCC1C(C)(C)C(=O)CC[C@]21C (stereo partly drawn) | -5.7% |
| Cc1ccc(/C=C2\N=C(N3CCCC(CO)C3)NC2=O)cc1 (stereo not drawn) | -18.3% |
| CC1CC(C)OC(c2ccccc2)O1 (stereo not drawn) | -2.7% |
| COc1ccc(OC)c(C(=O)C=C(C(F)(F)F)C(F)(F)F)c1 | -3.8% |
| COc1ccc(Cc2c(O)ccc3ccccc23)cc1 | 99% (active) |
| ClSC(c1ccccc1)(c1ccccc1)c1ccccc1 | 57.6% |
| CCCCCCCCCCCCCC(=O)OCC1OC(n2cc(F)c(=O)[nH]c2=O)C(N)C(OC(=O)CCCCCCCCCCCCC)C1O (stereo not drawn) | 22.5% |
| CCN(CC)C(=O)C1CCN(CCC(=O)Nc2ccccc2)CC1 | 12.9% |
| CC1=C(C(=O)O)CCc2ccccc21 | 19.9% |
| O=C(c1ccccc1CO)N1CCCCC1 | -1.55% |
| N#CNC(=NCCO)NCCO | -2.25% |
| CC1CCC(C(C)C)C(OC2(c3ccccc3)OC(=O)c3ccccc32)C1 (stereo not drawn) | 15.4% |
